USP30 inh – blocks human USP30 ubiquitin-rhodamine cleavage; Q70CQ3; purified USP30, Ub-rhodamine cleavage fluorescence; inhibition, % at 25 µM; hit rate 5.3% among 47,000; AID 1645860
Target sequence (Q70CQ3 whole entry, looked up): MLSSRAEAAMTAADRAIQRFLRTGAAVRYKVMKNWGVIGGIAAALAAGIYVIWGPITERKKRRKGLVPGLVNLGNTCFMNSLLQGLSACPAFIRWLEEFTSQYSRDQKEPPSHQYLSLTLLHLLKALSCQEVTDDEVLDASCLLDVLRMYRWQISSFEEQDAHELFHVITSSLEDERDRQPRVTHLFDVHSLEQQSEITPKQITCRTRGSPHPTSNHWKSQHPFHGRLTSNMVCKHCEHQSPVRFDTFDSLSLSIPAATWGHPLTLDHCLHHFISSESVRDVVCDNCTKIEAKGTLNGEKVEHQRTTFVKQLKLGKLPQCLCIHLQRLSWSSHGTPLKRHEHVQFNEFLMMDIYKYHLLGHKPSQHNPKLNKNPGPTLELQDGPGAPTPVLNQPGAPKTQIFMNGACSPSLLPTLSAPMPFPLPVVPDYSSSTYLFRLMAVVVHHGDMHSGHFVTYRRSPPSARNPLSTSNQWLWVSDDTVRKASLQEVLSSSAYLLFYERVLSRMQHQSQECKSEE
USP17 block – human USP17-like deubiquitinase inhibition. hit rate 6.5% among 47,000. purified USP17, Ub-rhodamine cleavage fluorescence, 3 h. A8MUK1. inhibition, % at 50 µM. AID 1645855
USP28 inh – blocks human USP28 ubiquitin-rhodamine cleavage; Q96RU2; purified USP28, Ub-rhodamine cleavage fluorescence, 30 min; inhibition, % at 25 µM; hit rate 3% among 47,000; AID 1645857
* = called active by the depositor; i = inactive; · = no result shown. Rows were chosen to be rich in hits. Some 11% of all compounds tested hit in one or more screens of this group. Rule as the data show it: active = inhibition above about 30%; inactive = the rest.

SMILES | USP30 inh | USP17 block | USP28 inh
CSc1nc(NCCCN2CCOCC2)c2c3c(sc2n1)CN(C)CC3 | i | -183.7 | -188.3
CCOC(=O)c1cnc(N2CCc3ccccc32)c2ccccc12 | -26.3 | 0.0 | -9.9
O=c1ccc(-c2nc(-c3cnccn3)no2)cn1Cc1noc(-c2ccccc2)n1 | -98.4 | -20.4 | -15.4
O=C(NC(Cc1ccccc1)c1nc2ccccc2[nH]1)c1nc(Cl)ccc1Cl (centres undefined) | -57.9 | 22.7 | 24.5
O=C(NC1CCN(c2cc(-c3ccc(F)cc3)[nH]n2)C1)c1ccccn1 (centres undefined) | -114.5 | -16.8 | -1.7
Cc1nnc(-c2nnc(NCc3ccc(Cl)cc3)c3ccccc23)o1 | 36.6* | 52.0* | 13.4
CC(C)=C/C=C\[C@H](C)[C@H]1CC[C@]2(C)C[C@H]3[C@H](C(=O)C[C@@]3(C)O)/C(C=O)=C\C[C@@H]12 | 5.8 | 21.5 | 2.7
O=C(NC1CCCCCC1)C1CCCN(C(=O)c2cc(-c3cccnc3)n[nH]2)C1 (centres undefined) | -7.4 | 10.3 | 6.9
CCCn1cc(-c2nc(-c3ccccn3)no2)c(=O)c2cc(F)ccc21 | 1.2 | 17.5 | 0.3
CC(=O)c1ccc(NC(=O)/C(=C/c2ccco2)n2nnnc2-c2ccccc2)cc1 | -128.0 | 50.8* | 12.3
COc1ccc(NC(=O)c2ccc(-n3nnnc3SC)cc2)cc1Cl | 5.9 | -3.6 | 14.2
Cn1c(C(=O)N2CCOCC2)cc2c1c1ccccc1n2CC1CC1 | -23.0 | -5.1 | 1.3
COc1ccc(NC(=O)[C@@H]2CCCN2C2=NS(=O)(=O)c3ccccc32)cn1 | i | -125.7 | -165.2
CCOc1ccccc1NC(=O)C(NS(=O)(=O)c1cccc2cccnc12)C(C)C (centres undefined) | -5.1 | -7.5 | -0.7
O=C(NCc1ccco1)c1nc[nH]c1C(=O)NCc1ccccc1 | -16.4 | -8.6 | 9.1
COc1cc2ncnc(NCc3ccco3)c2cc1OC | 5.7 | 8.3 | 1.2
COc1cccc(NC(=O)N2CCC3(CC2)NC(=O)[C@H]2CN(CC(C)C)C[C@H]23)c1 | -16.7 | -11.9 | -6.3
Cc1cc(NC(=O)CSc2nnc(-c3cccc(Cl)c3)o2)no1 | 13.2 | 49.2* | 2.8
Cc1ccc(-c2cc(C(=O)N3CCc4ccccc4C3)nn2C2CCS(=O)(=O)C2)cc1 (centres undefined) | 31.2* | 8.8 | 15.9
O=C(Nc1ccc(-n2cccc2)cc1)c1ccc(F)cc1 | 28.0 | 11.8 | 4.3
Cc1noc(-c2ccc(N3CCCC(C(=O)Nc4cccc(F)c4C)C3)nc2)n1 (centres undefined) | -11.9 | 18.0 | -0.1
CC(=O)Nc1ccc(C(=O)Nc2cnc(N3CCCCCC3)nc2)cc1 | -51.7 | -111.4 | -128.6
N#Cc1ccccc1CN1C(=O)c2ccccc2S1(=O)=O | -289.9 | -46.0 | -24.3
C[C@@H]1CC[C@]2(C(=O)O)CC[C@]3(C)C(=CCC4[C@@]5(C)CC[C@H](O)C(C)(C)C5CC[C@]43C)C2[C@H]1C (some centres undefined) | 34.7* | 4.2 | 8.5
Cc1ccc(NC(=O)c2ccc3nn(CC(=O)Nc4ccc(F)cc4F)c(=O)n3c2)cc1 | 9.6 | 68.2* | -24.8
SMILES | USP30 inh | USP17 block | USP28 inh
CC(Nc1ccc(Oc2ccccc2)cc1)C(=O)Nc1ccc2c(c1)OCO2 (centres undefined) | 30.1* | 21.5 | 9.5
CCCn1nnnc1CN1CCc2cc(OC)c(OC)cc2C1c1ccccc1 (centres undefined) | 32.6* | 9.6 | 7.8
CC1CSc2ccc(S(=O)(=O)Nc3ccc(F)c(F)c3)cc2NC1=O (centres undefined) | -9.9 | 0.6 | -4.4
Cc1ccc(CN2CC(O)CN(C(=O)C(C)(C)C)CC2=O)cc1 (centres undefined) | 6.2 | 0.0 | -7.5
COc1ccc(C(c2c[nH]c3ccccc23)c2c[nH]c3ccccc23)c(OC)c1 | -216.3 | -39.0 | -65.5
COc1ccc(CCN(C(=O)c2cccs2)C(C(=O)NC2CCCC2)c2ccccc2)cc1OC (centres undefined) | -4.8 | -1.1 | -10.2
CCOc1ccc2c(c1)c(=O)c(C(=O)c1ccc(C)cc1)cn2CC(=O)Nc1ccc(OC)cc1 | -3.9 | 56.0* | 4.1
COc1ccc(Cn2nnc(-c3cccc(F)c3)n2)cc1F | 2.2 | 5.0 | 49.1*
CCOc1ccc(NC(=O)COc2cccc(-n3cnnn3)c2)cc1 | 34.4* | 7.9 | 55.0*
COc1cc(/C=C/C(=O)OCC(=O)Nc2ccc([N+](=O)[O-])cc2OC)ccc1O | 65.5* | · | 84.3*
COc1cccc(C(=O)C2CC2c2ccc(Cl)cc2)c1 (centres undefined) | 0.5 | -0.5 | 0.6
Cc1ncc(CN2CCCCC2c2nc(C)c3c(n2)N(Cc2ccccn2)C(=O)CC3)s1 (centres undefined) | -35.2 | -13.6 | -5.2
Cc1ccc(C(=O)N2CCc3cnn(C)c3C2COCC2CC2)o1 (centres undefined) | -118.9 | -52.0 | -52.0
COc1ccc(OC)c(NC(=O)CS(=O)(=O)c2cn(CC(=O)N3CCC(C)CC3)c3ccccc23)c1 | 9.3 | 51.0* | 18.7
O=C(NCc1ccco1)c1ccc2c(c1)N(Cc1cccc(F)c1)C(=O)c1ccccc1S2 | -39.7 | 58.3* | 6.0
COc1ccc([N+](=O)[O-])cc1NC(=O)COC(=O)C1CCCN1S(=O)(=O)c1ccc(Cl)cc1 (centres undefined) | 34.6* | 0.2 | 3.9
CSCc1cc(NCc2ccccc2)nc(-c2ccncc2)n1 | 40.6* | 23.3 | 22.4
Cc1cc(C2CCCCCN2Cc2coc3ccccc3c2=O)on1 (centres undefined) | 11.3 | 6.4 | 12.2
CCN1C(SCc2ccc(F)cc2)=NS(=O)(=O)c2ccccc21 | 14.3 | 4.9 | 61.8*
NC(=O)c1ccc(C(=O)N2CCCC2Cc2ccccc2Cl)cc1 (centres undefined) | -9.7 | -4.9 | -6.0
Cc1nccn1-c1cccc(C2CCN(S(=O)(=O)N(C)C)CC2)n1 | 5.0 | 3.1 | 11.9
COc1ccc(-c2cc3c(=O)n(CC(=O)NC4CCCCCC4)ncn3n2)cc1 | -2.1 | -1.0 | 0.3
CCn1c(=O)c2ccccc2n(Cc2nc(-c3ccccc3)no2)c1=O | 5.2 | 7.7 | 5.5
O=C(CCCN1C(=O)c2cccnc2Sc2ccccc21)Nc1ccccc1Cl | 0.9 | -1.8 | -1.4
Cc1ccc(C(=O)N2CCc3cc(-c4nc(NC(=O)CN5CCCCCC5)sc4C)ccc32)cc1 | 3.5 | 12.9 | 4.7
SMILES | USP30 inh | USP17 block | USP28 inh
Cc1nc(N2CCOCC2)ncc1-c1cc(=O)[nH]c(NCCc2ccccc2)n1 | 34.4* | 16.8 | 2.0
N#Cc1cccc(CN2CC[C@@H]3[C@@H](CO[C@@H]3CNC(=O)C3CC3)C2)c1 | -9.3 | -16.8 | -1.1
O=C(Nc1ccc2cn[nH]c2c1)c1cc(-c2ccco2)on1 | -214.9 | -1.7 | -38.2
Fc1ccccc1Cn1c(C2CCCO2)nc2ccccc21 (centres undefined) | -3.3 | -7.4 | 7.5
OCCNc1nc(-c2ccccc2)nc2c1oc1ccccc12 | 70.9* | 60.3* | 18.4
Cn1sc(=O)c2ccccc21 | 7.1 | 0.8 | -1.0
COc1ccc(CCC(=O)NCc2cn3cccc(C)c3n2)cc1 | 14.8 | 7.2 | 1.2
CC(C)(C)c1noc(-c2ccnc(-n3cnc(C(=O)NC4CC4)c3)c2)n1 | 22.1 | 25.6 | 10.4
CNc1nc(C)nc2c1oc1ccccc12 | · | 13.1 | ·

High-throughput results as filed in PubChem BioAssay.
